Laboratory results as given in PubChem BioAssay (NCATS).
Records with an inconclusive call do not appear. Active and inactive are the calls of the source. The call rests on the fitted dose curve; in most records, active means well fitted cell-killing curve with a large enough effect; inconclusive means small, poorly fitted or top-dose-only effect; inactive means flat fitted curve, though single readings scatter.

Assay: Cell Viability - LYMP2-015 (AID 971); further: nearly all actives have a fitted effect of over 55% in size;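 on activity change, negative = lower viability: 0% = DMSO only and full effect = 92 µM tetraoctylammonium bromide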
Conditions: LYMP2-015 lymphoblastoid cell viability; series mostly up to 92.2 µM; activity change, negative = lower viability: at the top concentration
From the text: NIH Chemical Genomics Center [NCGC]
NIH Molecular Libraries Screening Centers Network [MLSCN]
National Institutes of Environmental Health Sciences [NIEHS]
National Toxicology Program [NTP]
We have developed a 1536-well cell-based assay for quantitative high throughput screening (qHTS) against a number of cell lines to determine in vitro cytotoxicity of small molecules. This particular assay uses a human lymphoblastoid cell line (LYMP2-015) purchased from Coriell Institute for Medical Research.
NCGC Assay Protocol Summary:
The CellTiter-Glo luminescent cell viability assay (Promega) is a homogeneous method to measure the number of viable cells in culture. The end point readout of this assay is based on quantitation of intracellular ATP, an indicator of metabolic activity, using the luciferase reaction. Luciferase catalyzes the oxidation of beetle Luciferin to oxyluciferin and light in the presence of ATP. The luminescent signal is proportional to amount of ATP present.
Using the CellTiter-Glo luminescent cell viability assay, the amount of cellular ATP was measured in the lymphoblastoid cell line with complete culture medium following compound treatment for 24 hours. The assay was performed in opaque white Kalypsys 1536-well plates. In the screen, tetraoctylammonium bromide was used as positive control. Library compounds were measured for their ability to cause acute toxicity in the cell line, as reflected by a decrease in intracellular ATP levels, in a concentration-dependent manner. […] AC50 values were determined from concentration-response data modeled with the standard Hill equation.
qHTS protocol for CellTiter Glo lymphoblastoid cellular assay
[Step] [Parameter] [Value] [Description]
1. Reagent; 5 uL; 2500 lymphoblastoid cells/well
2. Time; 5 hr; 37 C incubation
4. Controls; 23 nL; Tetraoctylammonium bromide 6.4pM to 92 uM
5. Time; 24 hr; 37 C incubation
6. Reagent; 5 uL; CellTiter Glo reagent
7. Time; 30 min; Room Temperature
8. Detection; Luminescence; Viewlux plate reader
Keywords: cell viability, cytotoxicity, lymphoblastoid cell line, luminescence, NTPHTS, NTPHTS_NCGC, NIEHS, DSSTox, MLSMR, MLSCN, NIH Roadmap, qHTS, NCGC
Potency means the concentration at half of the fitted maximal effect.

| Structure (SMILES) | activity change, negative = lower viability | Potency |
| --- | --- | --- |
| O=[N+]([O-])c1c(Cl)c(Cl)cc(Cl)c1Cl | -14.3% (inactive) | – |
| OCCCBr | -1.54% (inactive) | – |
| O=C(O)C(Cl)Cl | -7.89% (inactive) | – |
| O=[N+]([O-])c1cc([N+](=O)[O-])c2ccccc2c1 | -17.3% (inactive) | – |
| CN(C)[C@@H]1C(=O)C(C(N)=O)=C(O)[C@@]2(O)C(=O)C3=C(O)c4c(O)cccc4[C@@](C)(O)[C@H]3[C@H](O)[C@@H]12 | -14.1% (inactive) | – |
| C1CCC(NC2CCCCC2)CC1 | – | inactive |
| CCCCC(CC)COC(=O)c1ccccc1C(=O)OCC(CC)CCCC (stereo not given) | 3.36% (inactive) | – |
| O=C(O)COc1ccccc1 | -6.44% (inactive) | – |
| COC(C)(C)CCCC(C)C/C=C/C(C)=C/C(=O)OC(C)C (stereo not given) | -20.9% (inactive) | – |
| O=[N+]([O-])c1c2ccccc2cc2ccccc12 | -8.28% (inactive) | – |
| Nc1ccc(Cl)cc1 | -14.7% (inactive) | – |
| CCCCOC(=O)c1ccccc1C(=O)OCc1ccccc1 | -2.41% (inactive) | – |
| CN(C)NC(=O)CCC(=O)O | -15% (inactive) | – |
| Nc1ccc([N+](=O)[O-])cc1 | -7.11% (inactive) | – |
| O=S(=O)(c1ccc(Cl)cc1)c1ccc(Cl)cc1 | – | inactive |
| Nc1ccc(Sc2ccc(N)cc2)cc1 | -10.7% (inactive) | – |
| Cc1cc(O)ccc1Cl | -4.1% (inactive) | – |
| C=CC(=O)NCNC(=O)C=C | -4.24% (inactive) | – |
| CC(C)(O)C(=O)Nc1ccc([N+](=O)[O-])c(C(F)(F)F)c1 | -15.3% (inactive) | – |
| CCOP(=O)(NC(C)C)Oc1ccc(SC)c(C)c1 (stereo not given) | -10.2% (inactive) | – |
| COc1ccc(C(c2ccc(OC)cc2)C(Cl)(Cl)Cl)cc1 | – | inactive |
| c1cc2ccc3cccc4ccc(c1)c2c34 | 3.03% (inactive) | – |
| CCOCCOC(C)=O | -1.05% (inactive) | – |
| CC(=O)[O][Hg][c]1ccccc1 | – | 0.631 µM (active) |
| CCCCCCCCc1ccc(O)cc1 | -23.9% (inactive) | – |
